# Marburg entry inh = blocks Marburg virus binding to or entry into cells. 1.8% of 300,000 active. Marburg virus pseudotyped entry inhibition, cell reporter. Potency, µM (series often up to 37.8 µM), without a hit: at the highest dose activity change, negative = inhibition, hits mostly inhibitors; calls by dose curve; tested in HEK293 cells; further: potency means the concentration at half of the fitted maximal effect
# HCV inh = HCV inhibition; Huh7.5.1 HCVcc-Cre infection, luciferase reporter, 44 h; Potency, µM (doses to about 41.8 µM), for inactives: top-dose activity change, negative = inhibition, usual class: inhibitors; 3.4% of 340,000 active; AID 651820; further: potency means the concentration at half of the fitted maximal effect
#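 Cells (1,000/well) were plated 4 h before compound, then infected with HCVcc-Cre virus (~0.5 moi). After 44 h further culture, infection was read as luciferase luminescence following a 15 min substrate incubation at room temperature.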
# Pf growth 48h = P. falciparum growth inhibition at 48 hours (one generation); P. falciparum luciferase growth in erythrocytes, 48 h; Potency, µM (doses to about 28.7 µM), for inactives: at the top dose activity change, negative = inhibition, actives largely listed as inhibitors; 5.9% of 310,000 active; further: potency means the concentration at half of the fitted maximal effect
#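 Cell-based growth assay: transgenic P. falciparum expressing firefly luciferase, cultured in red cells within RPMI 1640 containing 0.5% w/v Albumax, 24 mM bicarbonate and gentamycin. A drop in luciferase activity indicates inhibition.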
# HCMV inh = human cytomegalovirus inhibition | activity change, negative = inhibition, % at 57.5 µM | 4.5% of 410,000 active | HFF cells, HCMV-luciferase reporter, 72 h; hits give low values | AID 1259415; in the data active means activity change below about -60%; inconclusive means no clear call, values can overlap the other calls; inactive means above about -39%
#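 Compounds were evaluated in HFFs infected with an HCMV luciferase reporter virus (MOI 1 PFU/cell). Luciferase in lysates collected 72 h post infection served as the replication measure.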
# Lassa entry inh = Lassa virus entry inhibition; 1.2% of 300,000 active; Potency, µM (highest dose often 37.9 µM), without a hit: top-dose activity change, negative = inhibition, usual class: inhibitors; Lassa virus pseudotype entry inhibition, cell reporter; AID 540256; calls by dose curve; tested in HEK293 cells; further: potency means the concentration at half of the fitted maximal effect; nearly all actives have a fitted effect of over 50% in size
# Pf growth 96h = P. falciparum growth inhibition at 96 hour, primary screen for plastid delayed-death inhibitors; Potency, µM (series often up to 28.7 µM), without a hit: top-dose activity change, negative = inhibition, usual class: inhibitors; P. falciparum luciferase reporter growth, 96 h; 6.9% of 320,000 active; further: potency means the concentration at half of the fitted maximal effect
#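 P. falciparum expressing integrated firefly luciferase, in erythrocytes at 2% hematocrit, 0.05% parasitemia, incubated with compounds 96 h at 37 C, 5% CO2. Growth inhibition read as loss of luminescence; two-generation exposure targets delayed-death apicoplast inhibitors.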
# Numbers without * were called inactive; ? = inconclusive; . = not tested or not shown; [ ] = remark or other dose. Hits are enriched below; roughly 14% of the tested compounds scored in any of these assays. Unless noted, the call rests on the fitted dose curve; in most records, active means well fitted inhibition curve with a large enough effect; inconclusive means small, poorly fitted or top-dose-only effect, or another doubt; inactive means no such curve, though single readings can be large or run the other way. On the % scale 0 is the no-effect control and ±100 the full control effect.
SMILES,Marburg entry inh,HCV inh,Pf growth 48h,HCMV inh,Lassa entry inh,Pf growth 96h
Clc1ccc(C2=Nn3c(nnc3-c3n[nH]c4c3CCC4)SC2)cc1Cl,?,?,11.7µM*,?,?,?
COc1ccc(C2=Nn3c(nnc3-c3ccc(OC)cc3)SC2)cc1,?,3.55µM*,10.4µM*,-100.5*,1.3µM*,.
O=C(OCC(=O)c1c[nH]c2ccccc12)c1ccc([N+](=O)[O-])s1,1.8%,?,?,14.2,-9.6%[46.1 µM],?
CCN(C(=O)c1ccccc1)c1ccc([N+](=O)[O-])cc1,13.5%,3.0%,?,26.1,0.4%,8.28µM*
NC(N)=Nc1cc2ccccc2c2ccccc12,.,.,?,-83.4*,.,?
c1ccc(C2CCC(N3CCN(c4ccccc4)CC3)CC2)cc1 (stereo not drawn),?,?,0.0%,.,2.82µM*,83.4%
Cc1ccc(C(=O)N2c3ccccc3N=C(c3ccccc3)C2C(=O)NC(C)C)cc1 (stereo not drawn),.,.,.,-5.9,.,.
COCCNC(=O)C1CCC(CNS(=O)(=O)c2ccc3c(c2)CC(C)N3C(C)=O)CC1 (stereo not drawn),.,.,.,-8.9,25.5%[46.1 µM],.
CC(=O)c1ccc(NS(=O)(=O)c2cc(-c3cnc(C4CC4)o3)ccc2C)cc1,-13.0%[46.1 µM],-0.8%,?,-4.7,-28.4%[46.1 µM],?
Cc1ccc(NC(=O)CSc2nc3nc(C)c(Cc4ccccc4)c(C)n3n2)cc1,.,.,.,21.3,-2.0%[46.1 µM],.
CC(=O)c1ccc(N2CCN(C(=O)COc3ccc4ccccc4c3)CC2)cc1,.,.,.,-62.0*,.,.
C=Cc1ccc(Cn2c(C)c(C(=O)NCc3cccc(C(F)(F)F)c3)sc2=O)cc1,.,.,.,2.5,.,.
Cc1ccc(NS(=O)(=O)c2cc(OCC(N)=O)c(C)cc2Cl)cc1C,23.8%,?,11.7µM*,-5.5,-11.0%,?
Cc1noc(C)c1CSc1nnc(-c2ccncc2)n1-c1cccc(Cl)c1C,-22.5%,-2.2%,.,73.7,-1.9%,?
O=[N+]([O-])c1ccc2nc(-c3ccncc3)[nH]c2c1,.,4.2%,2.08µM*,71.6,.,5.22µM*
COc1ccc(CNC(=O)COc2ccc(S(=O)(=O)N3CCCCC3)cc2)cc1,1.7%,-2.2%,?,7.5,-12.8%,10.6%
COCC(C)n1c(COc2ccccc2F)nnc1SCC(=O)Nc1oc(C)c2c(C)n[nH]c(=O)c12 (stereo not drawn),22.6%,0.9%,1.2%,-12.6,-21.7%,14.3%
CC1CCN(C(=O)Cn2cc(SCC(=O)Nc3ccccc3C(F)(F)F)c3ccccc32)CC1,.,.,.,-64.4*,-16.2%[46.1 µM],.
Cn1c(=O)c2c(nc(CN3CCN(c4ccccc4)CC3)n2Cc2ccccc2Cl)n(C)c1=O,?,-3.0%,6.57µM*,29.5,-23.7%,?
Cc1cc(NC(=O)c2cccc(S(=O)(=O)N3CCCCCC3)c2)no1,-21.2%,4.8%,.,-27.2,-20.7%,8.28µM*
CC1COc2ccccc2N1C(=O)c1ccc(Cl)cc1 (stereo not drawn),3.2%,0.6%,7.9%,?,-0.5%,32.4%
O=C(Cc1cccs1)N/N=C\c1ccc([N+](=O)[O-])s1,.,?,?,-9.6,.,73.6%
COc1ccc2ccccc2c1C1NC(=O)c2ccccc2N1 (stereo not drawn),-9.3%,2.3%,.,-15.6,?,.
CO[C@]12C(COC(N)=O)C3=C(C(=O)C(C)=C(N)C3=O)N1CC1NC12 (stereo partly drawn),.,.,0.239µM*,.,.,0.601µM*
CCOc1ccc(N(CC(=O)NC2CCCC2)C(=O)CCC(=O)Nc2nccs2)cc1,?,-21.4%,0.0%,2.5,11.1%,?
SMILES,Marburg entry inh,HCV inh,Pf growth 48h,HCMV inh,Lassa entry inh,Pf growth 96h
O=C(c1cn(-c2ccccc2)nc1-c1ccccc1)N1CCN(c2ccccn2)CC1,?,10µM*,?,-18.9,?,-18.8%
CC(C)(C)C(=O)O/N=C(\N)c1ccc([N+](=O)[O-])s1,.,?,?,-9.1,.,?
COc1ccc2[nH]c3c(=O)n(/N=C/[C@H]4C(C)C=C(C)CC4C)c(=O)[nH]c3c2c1 (stereo partly drawn),-31.3%,?,?,-79.9*,-4.3%,-66.7%
CCc1ccc(-c2nc(CSCC(=O)N3CCN(c4ccc(F)cc4)CC3)c(C)o2)cc1,6.6%[46.1 µM],.,.,-79.5*,20.9%[46.1 µM],.
O=C(NCCc1ccc(Cl)cc1)C1CC(=O)N(CCc2ccccc2)C1 (stereo not drawn),.,-1.8%,18.2%,10.5,.,4.15µM*
COc1ccc2nc3oc(C(=O)N4CCC(C(N)=O)CC4)cc3cc2c1,1.6%,9.5%,11.7µM*,57.9,10.4%,-60.9%
C=CCC1(CC=C)CCCN1C(=O)CC1C(=O)NCCN1Cc1cc(OC)cc(OC)c1 (stereo not drawn),?,3.6%,14.7µM*,8.8,-11.7%[46.1 µM],?
CC1CN=C(Nc2cccc3ccccc23)S1 (stereo not drawn),5.4%,-0.6%,11.3%,7.4,?,15.2%
O=C1/C(=C/c2ccncc2)SC(=S)N1Nc1ccccc1,?,10.3%,8.28µM*,100.3,-11.2%,9.28µM*
COc1ccc(NC(=O)C(OC)c2ccccc2)cc1Cl (stereo not drawn),?,13.7%,-2.4%,-19.1,-13.6%,231.1%
CC(C)(c1ccccc1)c1ccc(OCCCNCCO)cc1,?,?,.,-38.8,?,2.08µM*
COc1ccc(OC)c(C2=NOC(C(=O)Nc3ccc4c(c3)OCCO4)C2)c1 (stereo not drawn),-11.7%[46.1 µM],-8.5%,-22.1%,26.9,17.7%[46.1 µM],-24.3%
Cc1cc(/C=C2/NC(=O)NC2=O)c(C)n1-c1ccccn1,?,6.7%,9.8%,63.3,-15.3%,9.28µM*
COCCn1nnnc1C(c1cccs1)N1CCN(c2nc3ccccc3s2)CC1 (stereo not drawn),?,?,?,-30.6,-28.7%,?
Cc1ccc(-n2c(=O)c3ccccc3n(CC(=O)Nc3cccc(C(F)(F)F)c3)c2=O)cc1,-11.2%[46.1 µM],.,.,-10.4,-30.1%[46.1 µM],.
Cc1ccc(S(=O)(=O)N(C)c2ccc(OC(=O)c3cc(=O)[nH]c4ccccc34)cc2)cc1,.,9.0%,.,-9.3,.,.
Cc1ccc(C)c(NC(=O)Cn2c(=O)n(CCC(=O)NCc3ccc4c(c3)OCO4)c(=O)c3ccccc32)c1,-6.6%[46.1 µM],.,.,-2.2,-1.7%[46.1 µM],.
COc1ccc(C(=O)N2CCC(C(=O)c3ccc(F)cc3)CC2)cc1,?,-3.4%,-10.4%,-19.5,-19.3%,8.0%
CCn1c2ccccc2c2nc3ccccc3nc21,24.5%,?,.,.,?,?
Nc1cc(-c2ccccc2)ccc1O,-4.8%,-15.9%,?,-9.1,0.5%,11.7µM*
COc1ccc(C2CC(O)(c3ccccc3)Oc3cc(OC)cc(OC)c32)cc1 (stereo not drawn),.,-62.2%,?,28.9,.,?
CCN(CC)S(=O)(=O)c1ccc(N2CCOCC2)c(NC(=O)c2ccccc2F)c1,?,-25.3%,-21.4%,-64.6*,?,-18.4%

# Screening results: PubChem BioAssay, National Center for Advancing Translational Sciences (NCATS)
